The results in this text go back to publication PMC7862700, “An all-to-all approach to the identification of sequence-specific readers for epigenetic DNA modifications on cytosine”.

What all share (experiment): DAPPL (digital affinity profiling via proximity ligation, sequencing); 10 mM Tris-HCl pH 7.5, 50 mM NaCl, 1 mM DTT, 4% glycerol, room temperature, 30 min; GST-TFs on glutathione beads, 16-mer random dsDNA library, 0.1% formaldehyde crosslink after washing; high values mean tight binding
One assay deals with T1, FLI1 (Homo sapiens, UniProt Q01543 1-452).
T1 sequence: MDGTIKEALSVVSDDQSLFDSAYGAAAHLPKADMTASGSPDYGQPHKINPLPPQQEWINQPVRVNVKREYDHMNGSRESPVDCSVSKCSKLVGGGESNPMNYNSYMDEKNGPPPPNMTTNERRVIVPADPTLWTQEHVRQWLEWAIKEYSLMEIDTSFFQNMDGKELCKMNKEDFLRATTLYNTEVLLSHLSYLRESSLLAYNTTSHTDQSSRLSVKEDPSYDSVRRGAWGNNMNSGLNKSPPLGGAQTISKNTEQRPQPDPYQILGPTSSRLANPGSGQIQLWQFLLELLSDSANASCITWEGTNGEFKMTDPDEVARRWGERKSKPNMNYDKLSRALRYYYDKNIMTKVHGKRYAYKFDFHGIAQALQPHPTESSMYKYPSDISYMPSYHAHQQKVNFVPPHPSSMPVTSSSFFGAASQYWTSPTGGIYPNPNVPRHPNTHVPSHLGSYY
As to conditions: protein: recombinant; tags: N-terminal GST; dsDNA, one strand shown. In short, it runs like this: (§1)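 Pools were built from human transcription factors expressed in yeast as GST fusions, captured on glutathione beads and DNA-barcoded, along with a tag-only sample. Incubation with 200 nmole of a 16-mer random double-stranded DNA library lasted 30 min at room temperature in Tris/NaCl/DTT/glycerol buffer, and was followed by washing, 0.1% formaldehyde crosslinking, proximity ligation, PCR amplification and Illumina NextSeq500 sequencing. Binding signal is the quotient of each hexamer's read frequency for a factor and its frequency for the tag-only sample.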

A further assay has as its target T2, ELK1 (Homo sapiens, UniProt P19419 1-428).
T2 sequence: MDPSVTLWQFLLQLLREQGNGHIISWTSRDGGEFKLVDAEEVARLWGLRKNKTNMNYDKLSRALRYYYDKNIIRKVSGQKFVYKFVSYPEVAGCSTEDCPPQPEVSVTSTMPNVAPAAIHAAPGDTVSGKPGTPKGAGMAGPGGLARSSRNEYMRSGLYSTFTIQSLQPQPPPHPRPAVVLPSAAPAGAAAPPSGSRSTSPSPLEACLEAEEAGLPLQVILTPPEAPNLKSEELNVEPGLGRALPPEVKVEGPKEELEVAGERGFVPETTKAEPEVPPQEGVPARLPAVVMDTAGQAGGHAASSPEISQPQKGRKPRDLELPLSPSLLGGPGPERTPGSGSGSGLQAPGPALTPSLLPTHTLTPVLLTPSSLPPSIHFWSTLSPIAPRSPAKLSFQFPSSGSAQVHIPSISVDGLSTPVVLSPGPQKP
The note with it: protein: recombinant; tags: N-terminal GST; dsDNA, one strand shown. In outline: as §1

For a further assay, the target named is T3, GABPA (Homo sapiens, UniProt Q06546 1-454).
T3 sequence: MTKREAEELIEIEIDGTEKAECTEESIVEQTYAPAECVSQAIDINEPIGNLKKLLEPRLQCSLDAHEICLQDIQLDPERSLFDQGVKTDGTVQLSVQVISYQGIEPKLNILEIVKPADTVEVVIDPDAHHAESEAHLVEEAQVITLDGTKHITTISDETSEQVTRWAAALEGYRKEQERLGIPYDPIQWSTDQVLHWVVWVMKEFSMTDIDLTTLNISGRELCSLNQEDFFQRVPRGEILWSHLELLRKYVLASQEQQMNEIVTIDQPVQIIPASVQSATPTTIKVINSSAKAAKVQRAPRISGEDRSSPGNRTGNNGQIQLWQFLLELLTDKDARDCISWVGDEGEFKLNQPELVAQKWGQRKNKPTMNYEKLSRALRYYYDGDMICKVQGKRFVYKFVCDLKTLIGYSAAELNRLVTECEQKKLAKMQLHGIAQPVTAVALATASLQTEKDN
The note with it: protein: recombinant; tags: N-terminal GST; dsDNA, one strand shown. In short, it runs like this:
as §1

The target in a further assay is T4, ERG (Homo sapiens, UniProt P11308 1-479).
T4 sequence: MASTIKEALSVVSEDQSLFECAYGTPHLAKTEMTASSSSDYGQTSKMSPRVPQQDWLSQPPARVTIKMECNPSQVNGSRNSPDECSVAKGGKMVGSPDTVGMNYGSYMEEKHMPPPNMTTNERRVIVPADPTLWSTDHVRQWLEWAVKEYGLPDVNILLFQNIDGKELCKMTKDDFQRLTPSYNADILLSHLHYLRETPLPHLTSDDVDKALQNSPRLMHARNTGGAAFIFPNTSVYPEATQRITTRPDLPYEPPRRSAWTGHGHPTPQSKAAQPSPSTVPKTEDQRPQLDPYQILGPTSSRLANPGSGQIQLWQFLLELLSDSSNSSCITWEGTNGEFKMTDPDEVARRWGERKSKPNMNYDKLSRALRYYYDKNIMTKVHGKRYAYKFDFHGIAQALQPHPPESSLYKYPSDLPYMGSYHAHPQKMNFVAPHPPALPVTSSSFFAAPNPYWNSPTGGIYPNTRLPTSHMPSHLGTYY
The note with it: protein: recombinant; tags: N-terminal GST; dsDNA, one strand shown. In outline: as §1

Another assay has as its target ELF1 (Homo sapiens, UniProt P32519 1-619). The note with it: protein: recombinant; tags: N-terminal GST; dsDNA, one strand shown. In short, it runs like this:
as §1

Another assay addresses T5, EHF (Homo sapiens, UniProt Q9NZC4 1-300).
T5 sequence: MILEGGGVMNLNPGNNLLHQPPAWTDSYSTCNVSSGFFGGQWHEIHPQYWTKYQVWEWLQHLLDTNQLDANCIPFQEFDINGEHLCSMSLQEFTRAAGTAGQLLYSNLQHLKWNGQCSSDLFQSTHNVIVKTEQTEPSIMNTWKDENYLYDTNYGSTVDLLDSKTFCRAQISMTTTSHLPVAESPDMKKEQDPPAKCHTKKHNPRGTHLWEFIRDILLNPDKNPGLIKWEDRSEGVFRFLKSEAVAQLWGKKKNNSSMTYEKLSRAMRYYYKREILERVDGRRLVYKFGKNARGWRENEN
As to conditions: protein: recombinant; tags: N-terminal GST; dsDNA, one strand shown. In outline: as §1

The target in the next assay is SPI1 (Homo sapiens, UniProt P17947 1-270). The note with it: protein: recombinant; tags: N-terminal GST; dsDNA, one strand shown. In short, it runs like this:
as §1

The next assay concerns the target SPIB (Homo sapiens, UniProt Q01892 1-262). The note with it: protein: recombinant; tags: N-terminal GST; dsDNA, one strand shown. In short, it runs like this:
as §1

Another assay has as its target T6, ELK3 (Homo sapiens, UniProt P41970 1-407).
T6 sequence: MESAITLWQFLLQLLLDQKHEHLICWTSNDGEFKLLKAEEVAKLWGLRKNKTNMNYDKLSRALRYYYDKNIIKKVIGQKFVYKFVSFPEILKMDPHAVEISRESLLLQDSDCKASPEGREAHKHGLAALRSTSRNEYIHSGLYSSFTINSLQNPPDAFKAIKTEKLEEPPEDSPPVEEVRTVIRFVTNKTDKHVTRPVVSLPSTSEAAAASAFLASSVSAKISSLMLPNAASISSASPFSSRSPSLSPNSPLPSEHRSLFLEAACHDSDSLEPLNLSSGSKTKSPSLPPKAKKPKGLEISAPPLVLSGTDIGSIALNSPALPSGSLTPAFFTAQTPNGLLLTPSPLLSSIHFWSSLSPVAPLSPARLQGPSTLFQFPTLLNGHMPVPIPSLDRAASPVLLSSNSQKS
The note with it: protein: recombinant; tags: N-terminal GST; dsDNA, one strand shown. In outline:
as §1

The next assay deals with T7, FEV (Homo sapiens, UniProt Q99581 1-238).
T7 sequence: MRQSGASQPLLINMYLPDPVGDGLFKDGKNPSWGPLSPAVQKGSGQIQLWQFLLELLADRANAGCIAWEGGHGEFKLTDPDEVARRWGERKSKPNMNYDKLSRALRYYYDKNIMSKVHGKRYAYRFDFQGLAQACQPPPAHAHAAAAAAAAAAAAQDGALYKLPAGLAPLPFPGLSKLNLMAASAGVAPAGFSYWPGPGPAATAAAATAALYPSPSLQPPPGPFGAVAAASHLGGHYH
As to conditions: protein: recombinant; tags: N-terminal GST; dsDNA, one strand shown. In short, it runs like this:
as §1

The next assay deals with ETV5 (Homo sapiens, UniProt P41161 1-510). The note with it: protein: recombinant; tags: N-terminal GST; dsDNA, one strand shown. In short, it runs like this:
as §1

For another assay, the target named is HSF1 (Homo sapiens, UniProt Q00613 1-529). The note with it: protein: recombinant; tags: N-terminal GST; chain copies: 3; dsDNA, one strand shown. In short, it runs like this:
as §1

Another assay has as its target T8, SPIC (Homo sapiens, UniProt Q8N5J4 1-248).
T8 sequence: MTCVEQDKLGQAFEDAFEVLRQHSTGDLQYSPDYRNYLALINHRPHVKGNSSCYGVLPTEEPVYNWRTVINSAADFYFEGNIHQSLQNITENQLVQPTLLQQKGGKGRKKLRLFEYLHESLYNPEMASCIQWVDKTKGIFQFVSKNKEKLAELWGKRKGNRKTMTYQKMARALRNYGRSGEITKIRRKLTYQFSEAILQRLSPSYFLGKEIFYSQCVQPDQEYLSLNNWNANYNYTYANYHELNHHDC
As to conditions: protein: recombinant; tags: N-terminal GST; dsDNA, one strand shown. In outline:
as §1

The target in another assay is ELF4 (Homo sapiens, UniProt Q99607 1-663). The note with it: protein: recombinant; tags: N-terminal GST; dsDNA, one strand shown. In outline: as §1
A further assay concerns the target T9, ELK4 (Homo sapiens, UniProt P28324-2 1-405).
T9 sequence: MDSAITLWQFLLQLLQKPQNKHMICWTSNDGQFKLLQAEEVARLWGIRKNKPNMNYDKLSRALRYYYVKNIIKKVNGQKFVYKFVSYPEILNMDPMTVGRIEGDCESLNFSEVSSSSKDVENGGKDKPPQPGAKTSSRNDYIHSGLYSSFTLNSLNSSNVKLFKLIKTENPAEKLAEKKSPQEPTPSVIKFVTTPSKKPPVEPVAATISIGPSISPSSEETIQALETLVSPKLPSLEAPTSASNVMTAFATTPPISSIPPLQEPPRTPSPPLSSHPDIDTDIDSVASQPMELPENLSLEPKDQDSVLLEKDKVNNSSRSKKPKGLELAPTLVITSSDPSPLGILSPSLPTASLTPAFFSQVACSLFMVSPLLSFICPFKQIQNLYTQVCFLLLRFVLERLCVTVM
As to conditions: protein: recombinant; tags: N-terminal GST; dsDNA, one strand shown. In short, it runs like this: as §1

For another assay, the target named is T10, ETV2 (Homo sapiens, UniProt O00321 1-342).
T10 sequence: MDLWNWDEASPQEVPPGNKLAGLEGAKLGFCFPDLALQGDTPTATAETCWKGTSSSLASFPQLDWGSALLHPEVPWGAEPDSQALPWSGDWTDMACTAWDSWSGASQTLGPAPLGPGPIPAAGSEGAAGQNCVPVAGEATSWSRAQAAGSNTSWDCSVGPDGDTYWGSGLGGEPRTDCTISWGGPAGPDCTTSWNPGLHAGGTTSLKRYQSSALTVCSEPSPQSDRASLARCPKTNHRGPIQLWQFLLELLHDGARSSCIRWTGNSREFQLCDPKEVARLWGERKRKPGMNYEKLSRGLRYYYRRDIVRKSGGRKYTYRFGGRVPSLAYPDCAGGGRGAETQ
The note with it: protein: recombinant; tags: N-terminal GST; dsDNA, one strand shown. In short, it runs like this: as §1

In a further assay the target is T11, ELF3 (Homo sapiens, UniProt P78545 1-371).
T11 sequence: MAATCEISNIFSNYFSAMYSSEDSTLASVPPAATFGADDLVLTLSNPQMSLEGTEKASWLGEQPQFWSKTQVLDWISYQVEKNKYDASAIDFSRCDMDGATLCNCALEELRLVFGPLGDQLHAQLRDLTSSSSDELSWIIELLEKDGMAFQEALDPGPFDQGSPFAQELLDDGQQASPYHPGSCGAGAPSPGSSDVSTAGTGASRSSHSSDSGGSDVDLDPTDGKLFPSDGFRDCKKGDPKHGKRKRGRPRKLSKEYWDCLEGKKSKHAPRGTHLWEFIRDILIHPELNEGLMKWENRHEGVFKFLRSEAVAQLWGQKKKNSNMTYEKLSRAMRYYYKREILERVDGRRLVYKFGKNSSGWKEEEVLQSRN
The note with it: protein: recombinant; tags: N-terminal GST; dsDNA, one strand shown. In outline: as §1

The target in another assay is ETV1 (Homo sapiens, UniProt P50549 1-477). As to conditions: protein: recombinant; tags: N-terminal GST; dsDNA, one strand shown. In outline:
as §1

Chain of ELF4 (Q99607 whole entry): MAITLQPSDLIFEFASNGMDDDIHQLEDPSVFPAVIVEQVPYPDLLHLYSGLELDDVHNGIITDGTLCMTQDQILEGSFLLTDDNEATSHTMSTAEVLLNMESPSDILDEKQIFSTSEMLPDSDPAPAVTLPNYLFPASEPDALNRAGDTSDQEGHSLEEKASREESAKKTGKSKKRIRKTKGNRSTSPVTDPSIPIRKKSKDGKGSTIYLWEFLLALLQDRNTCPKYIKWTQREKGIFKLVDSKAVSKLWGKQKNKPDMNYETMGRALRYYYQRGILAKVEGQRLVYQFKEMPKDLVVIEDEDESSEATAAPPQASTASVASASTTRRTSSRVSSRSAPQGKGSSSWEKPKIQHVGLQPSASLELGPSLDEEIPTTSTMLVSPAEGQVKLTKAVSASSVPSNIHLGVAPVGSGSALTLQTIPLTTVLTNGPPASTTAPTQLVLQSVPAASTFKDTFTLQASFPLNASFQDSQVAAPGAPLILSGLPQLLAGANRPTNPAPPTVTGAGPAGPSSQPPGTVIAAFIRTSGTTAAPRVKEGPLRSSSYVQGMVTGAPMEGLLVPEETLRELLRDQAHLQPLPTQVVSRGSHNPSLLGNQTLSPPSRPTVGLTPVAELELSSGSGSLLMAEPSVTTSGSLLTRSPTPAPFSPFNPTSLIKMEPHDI
Chain of ELF1 (P32519 whole entry): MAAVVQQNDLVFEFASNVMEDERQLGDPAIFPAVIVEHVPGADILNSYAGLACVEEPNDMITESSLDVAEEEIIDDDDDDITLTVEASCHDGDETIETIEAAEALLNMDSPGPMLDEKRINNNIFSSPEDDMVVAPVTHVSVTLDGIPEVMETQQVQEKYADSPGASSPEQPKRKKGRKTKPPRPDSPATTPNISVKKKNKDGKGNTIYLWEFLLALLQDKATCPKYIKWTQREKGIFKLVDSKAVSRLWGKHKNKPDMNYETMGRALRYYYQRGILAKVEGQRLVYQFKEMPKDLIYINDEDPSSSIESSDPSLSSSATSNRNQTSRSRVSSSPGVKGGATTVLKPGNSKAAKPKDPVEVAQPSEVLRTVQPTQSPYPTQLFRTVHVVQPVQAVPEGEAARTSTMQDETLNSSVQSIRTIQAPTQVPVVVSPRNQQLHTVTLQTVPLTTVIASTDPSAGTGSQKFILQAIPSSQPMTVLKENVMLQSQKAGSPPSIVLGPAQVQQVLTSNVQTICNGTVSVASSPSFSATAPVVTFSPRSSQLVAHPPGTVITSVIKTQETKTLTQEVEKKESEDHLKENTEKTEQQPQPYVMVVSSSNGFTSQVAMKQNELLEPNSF
Chain of SPIB (Q01892 whole entry): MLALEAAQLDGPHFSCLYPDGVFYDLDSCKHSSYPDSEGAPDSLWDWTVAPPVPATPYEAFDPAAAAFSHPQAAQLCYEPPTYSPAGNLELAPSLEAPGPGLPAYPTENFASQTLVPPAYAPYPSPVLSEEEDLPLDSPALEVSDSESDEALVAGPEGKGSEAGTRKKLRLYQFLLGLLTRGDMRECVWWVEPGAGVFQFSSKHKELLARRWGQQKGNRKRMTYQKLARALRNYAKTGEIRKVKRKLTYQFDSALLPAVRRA
Chain of ETV1 (P50549 whole entry): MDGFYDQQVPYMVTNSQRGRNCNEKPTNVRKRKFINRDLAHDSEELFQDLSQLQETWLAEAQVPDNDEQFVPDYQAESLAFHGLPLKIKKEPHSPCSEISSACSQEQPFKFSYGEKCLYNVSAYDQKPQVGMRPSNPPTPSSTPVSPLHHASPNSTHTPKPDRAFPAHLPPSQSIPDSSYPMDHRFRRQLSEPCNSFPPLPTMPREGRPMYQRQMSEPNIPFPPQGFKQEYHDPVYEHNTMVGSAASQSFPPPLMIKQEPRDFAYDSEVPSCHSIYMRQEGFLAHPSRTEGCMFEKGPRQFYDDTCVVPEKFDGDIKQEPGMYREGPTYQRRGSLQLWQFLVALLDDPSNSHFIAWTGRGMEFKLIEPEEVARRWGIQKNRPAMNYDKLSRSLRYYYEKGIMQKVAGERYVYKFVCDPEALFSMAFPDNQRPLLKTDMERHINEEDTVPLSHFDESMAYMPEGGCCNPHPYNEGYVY
Chain of HSF1 (Q00613 whole entry): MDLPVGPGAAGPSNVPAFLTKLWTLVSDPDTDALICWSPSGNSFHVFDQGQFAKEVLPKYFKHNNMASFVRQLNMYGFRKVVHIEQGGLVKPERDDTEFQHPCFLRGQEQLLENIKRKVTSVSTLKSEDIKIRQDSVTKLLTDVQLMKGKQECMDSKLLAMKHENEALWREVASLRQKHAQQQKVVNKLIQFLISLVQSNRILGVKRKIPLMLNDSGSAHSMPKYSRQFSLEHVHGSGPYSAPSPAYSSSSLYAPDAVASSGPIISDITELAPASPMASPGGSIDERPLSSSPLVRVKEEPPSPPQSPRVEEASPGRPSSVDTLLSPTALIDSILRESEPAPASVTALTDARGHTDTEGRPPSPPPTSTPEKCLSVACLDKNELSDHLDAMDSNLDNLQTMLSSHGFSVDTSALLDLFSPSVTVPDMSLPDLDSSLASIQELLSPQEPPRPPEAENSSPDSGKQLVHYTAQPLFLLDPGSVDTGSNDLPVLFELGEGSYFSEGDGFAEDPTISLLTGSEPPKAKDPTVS
Chain of ETV5 (P41161 whole entry): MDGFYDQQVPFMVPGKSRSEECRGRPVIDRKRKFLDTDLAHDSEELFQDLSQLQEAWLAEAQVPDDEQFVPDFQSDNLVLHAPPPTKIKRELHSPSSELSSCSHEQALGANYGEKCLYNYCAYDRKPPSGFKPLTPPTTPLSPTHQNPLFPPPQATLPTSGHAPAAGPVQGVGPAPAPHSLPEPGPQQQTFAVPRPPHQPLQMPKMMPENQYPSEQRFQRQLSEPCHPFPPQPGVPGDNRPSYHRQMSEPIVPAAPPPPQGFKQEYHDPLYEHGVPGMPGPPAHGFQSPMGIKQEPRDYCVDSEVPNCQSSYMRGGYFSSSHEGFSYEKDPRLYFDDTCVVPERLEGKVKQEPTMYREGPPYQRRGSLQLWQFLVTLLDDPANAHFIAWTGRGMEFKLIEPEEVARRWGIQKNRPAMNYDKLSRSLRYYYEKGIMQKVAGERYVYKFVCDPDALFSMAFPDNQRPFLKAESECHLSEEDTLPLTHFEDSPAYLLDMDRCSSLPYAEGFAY

As for GTTTGA, the binding signal is 1.29 fold enrichment (6-mer frequency, TF over GST control) with FLI1; 1.19 fold enrichment (6-mer frequency, TF over GST control) in the assay with ELK1; 1.36 fold enrichment (6-mer frequency, TF over GST control) in the assay with GABPA; 1.12 fold enrichment (6-mer frequency, TF over GST control) in the assay with ERG; 1.16 fold enrichment (6-mer frequency, TF over GST control) in the assay with ELF1; 1.06 fold enrichment (6-mer frequency, TF over GST control) with EHF. Moreover, the binding signal in the assay with SPI1 was 1.23 fold enrichment (6-mer frequency, TF over GST control); with SPIB it was 1.16 fold enrichment (6-mer frequency, TF over GST control); with ELK3, 1.12 fold enrichment (6-mer frequency, TF over GST control); in the assay with FEV it was 1.13 fold enrichment (6-mer frequency, TF over GST control); with ETV5 it was 1.19 fold enrichment (6-mer frequency, TF over GST control); with HSF1, 1.03 fold enrichment (6-mer frequency, TF over GST control). For the same sequence, the binding signal is 1.25 fold enrichment (6-mer frequency, TF over GST control) with SPIC; 1.13 fold enrichment (6-mer frequency, TF over GST control) with ELF4; 1.28 fold enrichment (6-mer frequency, TF over GST control) in the assay with ELK4; 1.22 fold enrichment (6-mer frequency, TF over GST control) in the assay with ETV2; 1.15 fold enrichment (6-mer frequency, TF over GST control) with ELF3; 1.2 fold enrichment (6-mer frequency, TF over GST control) in the assay with ETV1.
